Statin myotox sup = suppressors of statin myotoxicity in C2C12 myotubes, primary screen, cell-based, single point, plate reader; C2C12 myotubes + simvastatin, ATP luminescence, 48 h; scaled: DMSO 0, geranylgeraniol control 100; 330,000 compounds, 0.78% hits; rescue of ATP level, % at 7.49 µM;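 active = mean ATP rescue above about 67%, or every replicate alone reaching that limit, limit read from the data, passing the limit was not always enough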;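 also: myotubes were challenged with 10 µM simvastatin during compound exposure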
FXN GAA850 act = FXN promoter activators, primary screen, cell-based, luciferase luminescence, HEK293 lucGAA850 | HEK293 lucGAA850 FXN promoter luciferase reporter, 24 h; percent of 10 µM SAHA response | activation, % at 6 µM | 360,000 compounds, 0.56% hits | AID 540364, 2011;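 active = activation above the average of all compounds screened plus 3 SD, cutoff fixed separately per campaign, cut at about 7.5% in these data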
esBAF inh = Bmi1 luciferase reporter increase in mESCs, primary screen, esBAF inhibitor project, mouse ES cells, Bmi1 luciferase knock-in, single point; 24 h; 100% = twice the neutral-well signal; reporter increase, % at 12.5 µM; 350,000 compounds, 2% hits; AID 602393, 2012; in the data active = activation above about 40%;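 also: a rise in the Bmi1 reporter signal indicates esBAF inhibition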
MITF act = activators of MITF-driven TRPM1 promoter reporter, primary screen, cell-based, SK-MEL-5, luciferase, single point. SK-MEL-5 TRPM1-promoter luciferase, 24 h; % of positive control, neutral wells = 0. activation, % at 12.5 µM. 300,000 compounds, 0.75% hits;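 active = mean activation of at least 80% with every replicate also reaching 80%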
Wnt act = Wnt/beta-catenin pathway activators, primary screen, cell-based, plate reader, single point; Wnt/beta-catenin reporter cell assay, activator; activation, % at 9.35 µM; 300,000 compounds, 1.2% hits; AID 743398, 2014; in the data active = activation above about 30%, passing the limit was not always enough
Large screens that a line does not name were inactive; ! = not active in a repeat. An excerpt weighted towards active compounds, which were near 3.3% of everything screened.

CCNC(=O)C[C@@H]1CC[C@H]2[C@H](COc3ccc(NC(=O)c4ccccc4)cc3C(=O)N2C)O1	none (no result: FXN GAA850 act, MITF act, Wnt act)
CN(C(=O)c1ccc(N2CCCCC2)c([N+](=O)[O-])c1)C1CCS(=O)(=O)C1 (configuration not stated)	Statin myotox sup 108.2 (no result: esBAF inh)
COc1ccc(NC(=O)/C(=C\c2ccc3c(c2)OCO3)NC(C)=O)cc1	Wnt act 46.7 (no result: Statin myotox sup, esBAF inh)
Cc1noc(C)c1NC(=O)N(C)C[C@@H]1Oc2c(NC(=O)Nc3cccc4ccccc34)cccc2C(=O)N([C@@H](C)CO)C[C@H]1C	none (no result: FXN GAA850 act, MITF act, Wnt act)
Cc1ccc(CNC(=O)CCn2cc(-c3ccc(C)cc3)nc2-c2ccncc2)cc1	none
CCN1CCCC1Cn1cnc2c([nH]c3ccc(Cl)cc32)c1=O (configuration not stated)	Statin myotox sup 98.7 (no result: MITF act)
C[C@@H]1CN([C@H](C)CO)C(=O)c2cccc(NC(=O)c3ccc(-c4nccs4)cc3)c2O[C@@H]1CN(C)S(=O)(=O)c1cn(C)cn1	none (no result: Statin myotox sup, FXN GAA850 act, MITF act, Wnt act)
CCOC(=O)c1ccc(NC(=O)CNC(=O)C23CC4CC(CC(C4)C2)C3)cc1	none (no result: Wnt act)
C[C@H](CO)N1C[C@H](C)[C@@H](CN(C)C(=O)Cc2ccccc2)OCCCC[C@H](C)Oc2ccc(NC(=O)C3CCCCC3)cc2C1=O	none (no result: Statin myotox sup, FXN GAA850 act, MITF act, Wnt act)
COc1ccc(Br)cc1C(=O)Nc1cccc2ncccc12	none (no result: Statin myotox sup, esBAF inh)
O=C(Nc1ccc2c(c1)[C@@H]1C[C@@H](CC(=O)N3CCOCC3)O[C@H](CO)[C@@H]1O2)C1CCOCC1	none (no result: FXN GAA850 act, MITF act, Wnt act)
CC(=O)N1CCc2cc(S(=O)(=O)C(C)CC(=O)Nc3ccc(OC(F)(F)F)cc3)ccc21 (configuration not stated)	esBAF inh 45
O=C1NC(c2ccccn2)Nc2sc3c(c21)CCC3 (configuration not stated)	esBAF inh 66.1, MITF act inconclusive (no result: Wnt act)
Cc1ccc2cc3cc(C(=O)N4CC(C)CC(C)C4)oc3nc2c1 (configuration not stated)	none
Cn1c(C(=O)NCc2cccs2)cc2oc3ccccc3c21	esBAF inh 51.6 (no result: Statin myotox sup)
COc1cc(NC(=O)C(C)C)ccc1NC(=O)c1cc2ccccc2o1	esBAF inh 60.0, MITF act 83.9
Cc1ccc(S(=O)(=O)N2CCN(C(=O)c3cccs3)CC2)cc1C	Statin myotox sup 118.3
Cn1c(-c2ccc(F)cc2)cnc1SCC(=O)N1CCCCC1	Wnt act 35 (no result: MITF act)
Cn1c(C(=O)NCc2ccccc2)cc2oc3ccccc3c21	esBAF inh 59.0
O=C(C[C@H]1CC[C@H]2[C@@H](COC[C@@H](O)CN2C(=O)c2ccccc2F)O1)N1CCCCC1	none (no result: FXN GAA850 act, MITF act, Wnt act)
Cc1ccc(C)c(S(=O)(=O)N(C(=O)c2ccncc2)c2ccc(OC(=O)c3ccncc3)cc2)c1	Wnt act 47.7 (no result: Statin myotox sup, esBAF inh)
O=C(COC(=O)c1ccc(S(=O)(=O)N2CCCCCC2)cc1)NCc1ccc(F)cc1	none
CC(=O)N(C)C[C@H]1Oc2cc(-c3ccncc3)ccc2S(=O)(=O)N([C@H](C)CO)C[C@H]1C	none (no result: FXN GAA850 act, MITF act, Wnt act)
COc1cc(OC)c(C(=O)O/N=C(\N)c2ccc(C)cc2)cc1OC	none
O=C(CSc1ccccn1)Nc1ccc2c(c1)OCCO2	esBAF inh inconclusive
Cc1cc(C(=O)CS(=O)(=O)c2ccccc2)cc(C)c1O	none
O=C(C[C@@H]1C=C[C@H](NS(=O)(=O)c2ccc(F)cc2)[C@@H](CO)O1)NCCc1ccncc1	none (no result: FXN GAA850 act, MITF act, Wnt act)
Cc1cc(C(=O)OCc2nc3ccccc3s2)c(C)o1	esBAF inh 72 (no result: Wnt act)
O=C(c1ccco1)N1CC2(CC(c3ccc(Cl)cc3)=NO2)CN1Cc1ccc(Br)cc1 (configuration not stated)	none (no result: MITF act)
O=C(Cc1ccccc1F)Nc1ccc(SC(F)F)cc1	MITF act 103 (no result: Statin myotox sup, esBAF inh)
O=C(Nc1ccc(N2CCOCC2)c(Cl)c1)c1ccccc1F	esBAF inh 103, MITF act inconclusive (no result: Wnt act)
O=c1cc(-c2ccccc2)oc2ccccc12	esBAF inh 56
Cc1[nH]c2ccccc2c1C(=O)COC(=O)C1CC(=O)N(Cc2ccccc2)C1 (configuration not stated)	none (no result: Wnt act)
CCN1CCN(C(=O)c2cc3ccc(OC)cc3[nH]2)CC1	MITF act 95
Cc1cccc(Nc2nc(N)nc(CN3CCN(c4ccccc4)CC3)n2)c1	none
COc1cc(NC(=O)CN2C(=O)CN(C)C2=O)c(C)cc1[N+](=O)[O-]	none
Cc1ccc(C2=NN(S(C)(=O)=O)C(c3ccc4c(c3)OCO4)C2)cc1 (configuration not stated)	Wnt act 50.3 (no result: Statin myotox sup, esBAF inh)

Screening results deposited in PubChem by several laboratories.
